Test results as given in PubChem BioAssay (NCI).
Where “and” joins values, the source holds several entries; their conditions need not be identical. Identical values can stand only once. Compounds without any hit were thinned out: in the full panel of roughly 83,000, 20% have a hit.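 Results are percent growth after 48 hours of single-concentration exposure. 100 means growth as in untreated cells, lower positive values show inhibition; negative values down to -100 show cell death.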 Calls of active or inactive are those of the source. The calls were made as follows: active = growth percent below 10; inactive = the rest.

The compounds below were run on MDA-MB-468 breast (assay: NCI-60 one-dose screen, 48 h (100 = growth as untreated, 0 = no growth, -100 = all killed)). Conditions: 10 µM unless noted.
In the case of `Nc1c(C(=O)Nc2cccc(Cl)c2)sc2nc3c(cc12)C(O)CCC3` (stereo not given), the growth is reported as 39.5% (inactive). With `Cc1cc(OCCO)cc(C)c1Cl` the growth was 124% (inactive). `COc1ccc([N+](=O)[O-])cc1OC` was tested, and the growth was 108% (inactive) and 101% (inactive). With `OC(COc1ccccc1)CN1CCN(c2ccc(Cl)cc2)CC1` (stereo not given) the growth was 104% (inactive). In the case of `NNC(=O)N/N=C1\C(=O)N(c2nccs2)C(=O)C(=O)C1c1nc2ccccc2s1` (stereo not given), the growth is reported as 106% (inactive). For `CN1CNC(=O)NC1`, the growth was 102% (inactive) and 96.9% (inactive). With `COC1=CC(c2ccc[nH]2)=N/C1=C\c1[nH]c(C)c(C(=O)OC(C)C)c1C` the growth was -74.1% (active). `COc1ccc2c(c1)c(-c1noc(C(=O)c3cn(C)c4ccc(Br)cc34)n1)cn2C` was tested, and the growth was 120% (inactive). With `COc1cc(C2c3cc(OC(C)=O)c(OC)cc3CC3C(=O)OCC32)ccc1OC(C)=O` (stereo not given) the growth was 96% (inactive). `CC(/C=C1\SC(=S)N(CC(=O)NC(Cc2c[nH]c3ccccc23)C(=O)O)C1=O)=C\c1ccccc1` (stereo not given) was tested, and the growth was 95.1% (inactive). For `CCCCCCN(CCCCCC)CC(O)c1ccc2c3c(cccc13)CC2` (stereo not given), the growth was 55.6% (inactive). `COc1ccc(/C=C2/C(=O)ON=C2C)cc1` was tested, and the growth was 103% (inactive). `CN(C)c1ccc(/C=C/C=N/NC(=O)c2cc(O)c(O)c(O)c2)cc1` was tested, and the growth was 89.1% (inactive). For `CC(C)Cc1ccc(C(C)C(=O)NCc2c[nH]c3ccc(Cl)cc23)cc1` (stereo not given), the growth was 80.7% (inactive). In the case of `Fc1ccc(-c2nc(-c3ccc(-c4nc5ccc(F)cc5[nH]4)cc3)no2)cc1`, the growth is reported as 56.2% (inactive). `c1ccc([P+](CCC[P+](c2ccccc2)(c2ccccc2)c2ccccc2)(c2ccccc2)c2ccccc2)cc1` was tested, and the growth was 23.7% (inactive). With `O=C(O)CCC/C=C\C[C@H]1C=CC(=O)/C1=C/C[C@@H](O)CCc1cccc(C(F)(F)F)c1` the growth was -6.7% (active). In the case of `Cc1n(Cc2ccc3ccccc3c2)c(Cl)c(Cl)[n+]1Cc1ccc2ccccc2c1`, the growth is reported as -19.5% (active). With `N=c1c2cc(-c3ccccc3)oc2ncn1/N=C/c1ccc(Cl)cc1` the growth was 88.2% (inactive). In the case of `Cc1cc(C(C)(C)C)cc(C)c1Br`, the growth is reported as 113% (inactive). `Cn1c(=O)c2c(nc(Cl)n2CCl)n(C)c1=O` was tested, and the growth was 106% (inactive). With `CCSC1=CC(=O)c2ccccc2C1=O` the growth was -88.1% (active). `CC[C@H](Nc1ncnc2nc[nH]c12)c1nc2cccc(NCc3ccc(C(=O)NO)o3)c2c(=O)n1-c1ccccc1` was tested, and the growth was 84.7% (inactive). In the case of `Cc1ccccc1-n1nnc(C(=O)Nc2nc(-c3ccccc3)c(-c3ccccc3)s2)c1C`, the growth is reported as 61.9% [50 µM] (inactive). `CN1CCN(CCCn2c(=O)c3sc4ncccc4c3n3nnc(-c4ccccc4)c23)CC1` was tested, and the growth was -62% (active). For `COc1ccc(OC)c(NC(=O)CCCCCCNC(=O)C(O)(O)C(F)(F)F)c1`, the growth was 22.6% (inactive). For `O=C(CN1CCN(c2cc3c(cc2F)c(=O)c(C(=O)O)cn3C2CC2)CC1)N/N=C/c1ccncc1`, the growth was 99.6% (inactive). For `O=C(c1cccs1)c1ccccc1Cc1ccccc1`, the growth was 100% (inactive). For `CN1C(=O)C2(SCC(C(=O)NCc3ccccc3)N2C(=O)C2CCCCC2)c2ccccc21` (stereo not given), the growth was 98.2% (inactive). In the case of `CCOC(=O)c1cn2ncnc(Oc3ccc(NC(=O)NCCN4CCOCC4)c(Cl)c3)c2c1C`, the growth is reported as 85.1% (inactive). For `COc1ccc(-c2c3c(nc4n[nH]c(-c5ccc(Cl)cc5)c24)-c2ccccc2C(=O)C3=O)cc1`, the growth was -9.02% (active). `C[N+]1(C)C2CC[C@@H]1CC(OC(=O)C(O)c1ccccc1)C2` (stereo not given in full) was tested, and the growth was 103% (inactive). `CS(=O)/C(C#N)=C\C=C\c1cccc(Cl)c1` (stereo not given) was tested, and the growth was 3.26% (active). In the case of `NS(=O)(=O)c1ccc(N2N=C(c3cccs3)CC2c2ccccc2O)cc1` (stereo not given), the growth is reported as 21.1% (inactive). In the case of `CCOC(=O)[C@@H]1CSC(CC)=C(C(=O)O)N1`, the growth is reported as 113% (inactive). For `C#Cc1cccc(NC(=O)Nc2cccc(NC(=O)CCl)c2)c1`, the growth was -43.5% [8.25 µM] (active). For `Cc1nn(-c2ccc(Cl)cc2)c(=O)n1CCN1CCOCC1`, the growth was 90.3% (inactive). `CCc1ccc(C2=C(O)C(=O)C(c3ccc(CC)cc3)=C(O)C2=O)cc1` was tested, and the growth was -2.72% (active). `CN(C)CCCNc1c2ccccc2nc2c1oc1ccc(Cl)cc12` was tested, and the growth was 5.14% (active). With `CC[N+](CC)(CCOCCOCC[N+](CC)(CC)Cc1ccc([N+](=O)[O-])cc1)Cc1ccc([N+](=O)[O-])cc1` the growth was 97.9% (inactive).
